Screening results from PubChem BioAssay.
The list is not random: actives were taken first. Their share in the collection is about 21%.
VP16 counter: inhibits Gal4-VP16 luciferase reporter, ROR gamma counter-screen; Drosophila S2 Gal4-VP16 UAS-luciferase, luminescence, 20 h; Potency, µM (highest dose often 53.6 µM), most hits filed as inhibitors; hit rate 3.5% among 310,000; AID 2546;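 note: Gal4-VP16 expression switched on by copper sulfate through the metallothionein promoter; nearly all actives have a fitted effect of over 50% in size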
DT40 TDP1 CPT: growth inhibition of DT40 Tdp1-/-;hTDP1 cells with camptothecin (screen for TDP1 inhibitors); hit rate 12% among 420,000; AID 686979; Potency, µM (top dose mostly 46.2 µM), most hits filed as inhibitors; chicken DT40 Tdp1-/-;hTDP1 cells + 20 nM CPT, ATP luminescence, 48 h; note: nearly all actives have a fitted effect of over 55% in size
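Cell growth measured by CellTiter-Glo luminescence after a minimum 48 h, 37 C compound exposure with 20 nM CPT in Tdp1-knockout DT40 cells stably expressing hTDP1, seeded 400/well; qHTS titration format.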
RORg inh: inhibitors of mouse ROR gamma transcriptional activity | P51450 | Drosophila S2 Gal4-RORgamma UAS-luciferase reporter, 20 h | Potency, µM (doses to about 53.6 µM), hits mostly inhibitors | hit rate 5.4% among 310,000 | AID 2551; note: nearly all actives have a fitted effect of over 60% in size
Target sequence (P51450 whole entry, looked up, the tested form may be a part): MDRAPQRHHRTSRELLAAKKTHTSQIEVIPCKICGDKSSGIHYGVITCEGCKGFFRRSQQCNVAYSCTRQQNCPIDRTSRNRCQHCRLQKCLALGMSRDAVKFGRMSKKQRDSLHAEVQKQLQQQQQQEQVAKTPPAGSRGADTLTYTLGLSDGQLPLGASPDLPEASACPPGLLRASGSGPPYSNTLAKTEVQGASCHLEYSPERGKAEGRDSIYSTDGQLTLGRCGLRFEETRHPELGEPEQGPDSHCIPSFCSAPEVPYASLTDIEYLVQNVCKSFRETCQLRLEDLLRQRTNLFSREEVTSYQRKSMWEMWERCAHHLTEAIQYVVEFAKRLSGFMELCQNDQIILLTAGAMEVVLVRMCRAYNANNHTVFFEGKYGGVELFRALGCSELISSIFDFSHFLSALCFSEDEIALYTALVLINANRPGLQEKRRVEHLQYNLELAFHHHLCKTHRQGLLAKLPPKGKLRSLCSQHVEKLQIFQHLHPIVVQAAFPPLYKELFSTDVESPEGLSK
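Luciferase reporter read in Schneider cells carrying Gal4-RORγ (mouse) and UAS-Photinus luciferase; cells given compound 1 h before 700 uM copper sulfate induction, then incubated 20 h at ambient temperature.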
TDP1 cell noCPT: qHTS for Inhibitors of human tyrosyl-DNA phosphodiesterase 1 (TDP1): qHTS in cells in absence of CPT. DT40 Tdp1-/- hTDP1 cells, no CPT, ATP luminescence, 48 h. Potency, µM (highest dose often 46.2 µM), most hits filed as inhibitors. hit rate 15% among 420,000. AID 686978, 2013; note: nearly all actives have a fitted effect of over 55% in size
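Compound effects on proliferation are scored in DT40 Tdp1-/-;hTDP1 cells in the absence of CPT. ATP levels (CellTiter-Glo luminescence) are recorded after a ≥48 hr, 37 °C incubation.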
IL-1B inflam inh: inflammasome signaling inhibition, IL-1 beta readout. THP-1 LPS/ATP IL-1B secretion, AlphaLISA, 16 h; stronger effect = lower value. activity change, % at 57.5 µM. hit rate 4.7% among 360,000. AID 743279; in the data active = activity change below about -50%; inconclusive = mostly about -30% to -49%
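Secreted IL-1B measured by AlphaLISA bead assay after 16 h compound exposure of THP-1 cells; compounds (final up to 57.5 uM) added 1 h before LPS (250 ng/mL) and ATP (1.25 mM) stimulation; lower signal means less secretion.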
ELG1 repair inh: inhibitors of ELG1-dependent DNA repair in HEK293T cells. HEK293T ELG1-luciferase reporter, luminescence, 16 h; DNA damage induced by 5-fluorouridine. hit rate 2.3% among 330,000. Potency, µM (titrated, usually from 46.1 µM), most hits filed as inhibitors; note: nearly all actives have a fitted effect of over 55% in size
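Cells (2,000 per well) received 5-fluorouridine plus test compound or DMSO and were incubated 16 hr at 37 °C, 5% CO2. Luciferase activity was read by luminescence 30 min after ONE-Glo addition; signal suppression marked inhibition of damage-induced ELG1 function.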
A number is an active result; i = inactive; ? = inconclusive; nt = no result shown; ! = a repeat was not active; [ ] = remark or other dose. Unless noted, calls come from the whole dose curve; as a rule, active = well fitted curve in the direction sought with a large enough effect; inconclusive = small, poorly fitted or top-dose-only effect, or another doubt; inactive = no such curve, though single readings can be large; an effect the other way counts as inactive or inconclusive.

SMILES	VP16 counter	DT40 TDP1 CPT	RORg inh	TDP1 cell noCPT	IL-1B inflam inh	ELG1 repair inh
CCOC(=O)N1CCC(NC(=O)C2CCN(C(=O)c3cc4sccc4n3CC)CC2)CC1	?	?	?	16µM	i	23µM
O=c1[nH][nH]cc1C=Nc1ccc(Cl)cc1Cl	i	i	i	i	i	i
COCCn1c(=O)c(-c2cc(F)cc(F)c2)nc2cnc(N(C)C)nc21	i	i	i	i	nt	nt
CCCC(=O)NCc1ccccc1Cl	i	i	i	i	i	i
CCc1ccc2nc(Nc3nc(COC)cc(=O)[nH]3)nc(C)c2c1	i	9.2µM	i	23.1µM	?	i
CCN(CC)S(=O)(=O)c1ccc2c(c1)N(CC(=O)N1CCN(c3cccc(C)c3C)CC1)C(=O)CO2	nt	18µM	nt	15µM	nt	nt
CCC(C)NCC(=O)Nc1cc(S(=O)(=O)N(CC)c2ccccc2)ccc1Cl (stereo not drawn)	i	21µM	?	23µM	-53	i
COc1ccc(CNc2ncnc3nc[nH]c23)cc1	nt	14µM	nt	14µM!	nt	nt
CCCCNc1ncnc2c1cnn2-c1ccccc1	i	2.3µM	i	2.6µM	i	?
CCOC(=O)[C@@H]1[C@H]2COc3cc(OC)ccc3[C@@H]2N2C(=O)N(c3cccc(Cl)c3)C(=O)[C@]12C	i	?	i	?	i	i
O=C(O)c1ccc(CNCc2ccccc2Cl)s1	nt	i	nt	i	nt	nt
S=C(NCCc1ccccc1)Nc1ccc(Br)cn1	5µM	?	0.28µM	15µM	i	i
COc1cc(/C=C/c2cccc[n+]2C)ccc1OCC(=O)Nc1cccc(Cl)c1	i	i	i	18µM	-71	?
Cc1ccc(Nc2ncnc3sc(C)c(C)c23)cc1C	i	i	i	?	i	?
Nc1nc(N2CCCCC2)nc(N(c2ccccc2)c2ccccc2)n1	i	?	i	?	i	i
COc1cccc(CNC(=O)CCCn2ncn3c(cc4occc43)c2=O)c1OC	nt	i	nt	i	nt	nt
Cc1c(C(=O)O)c(O)cc2c1C(=O)c1c(O)c([C@H]3O[C@H](CO)[C@@H](O)[C@H](O)[C@H]3O)c(O)c(O)c1C2=O	?	8.9µM	?	?	nt	nt
O=C(NCC1CCCO1)c1ccc(NS(=O)(=O)c2cccs2)cc1 (stereo not drawn)	i	i	i	i	i	i
N#CC1=C(N)OC2=C(C(=O)CCC2)C1c1ccccc1 (stereo not drawn)	i	i	i	i	i	i
COc1cc(NCc2ccc3nc(N)nc(N)c3c2C)cc(OC)c1OC	i	0.38µM	i	0.12µM	nt	nt
Cc1cc(C)c2nc(N3CCC(C(=O)NCc4cccnc4)CC3)sc2c1	i	i	i	i	i	i
CC(C)NC(=O)N(C)C[C@H]1Oc2cc(Br)ccc2S(=O)(=O)N([C@H](C)CO)C[C@H]1C	nt	i	nt	i	i	nt
CC(C)c1nc2c(c(=O)n(C)c(=O)n2C)n1C	i	i	i	i	i	i
O=C(CN1C(=O)C2CCCCC2C1=O)Nc1nc(-c2ccccn2)cs1 (stereo not drawn)	i	12µM	?	10µM	i	?
COc1ccc(-c2cc(C(F)(F)F)nc(SCC(=O)NCc3ccc(Cl)cc3)n2)cc1	nt	i	nt	?	nt	nt
SMILES	VP16 counter	DT40 TDP1 CPT	RORg inh	TDP1 cell noCPT	IL-1B inflam inh	ELG1 repair inh
COC(=O)c1c(S(N)(=O)=O)c2ccccc2n1C	i	i	i	i	i	i
COc1ccc(Br)cc1CNC(C)c1ccccc1 (stereo not drawn)	i	?	i	29.1µM	?	i
Cc1nc2cc(NC(=O)[C@@H]3C[C@@H](Sc4ccccn4)CN3Cc3ccccc3F)ccc2s1	nt	i[9.04 µM]	nt	i	nt	nt
O=C(O)CC(NC(=O)CCC1CCCCC1)c1cc([N+](=O)[O-])ccc1Cl (stereo not drawn)	i	i	i	i	i	i
COc1ccc(S(=O)(=O)N(C)C)cc1NCC(=O)Nc1ccc(Br)c(C)c1	i	?	i	18µM	i	?
O=C(N/N=C/c1c[nH]c2ccccc12)c1ccc(Cl)cc1	?	i	10µM	i	i	?
